Results as given in PubChem BioAssay AID1159580 (chemical genetic matrix, 2015).
In all, about 5,500 compounds went through this assay and about 2,000 (36%) were called active. Not shown: some 18% with an inconclusive outcome. The list shows a part of the results. A number with no mark means an inactive call. Cut-off read from the data, not from the text of the source: active = normalized growth mostly below about 0.91 (no sharp cut-off); inconclusive = no clear call, values can overlap the other calls; inactive = mostly above about 0.92.

Experiment: chemical genetic growth profiling, strain panel (AID 1159580);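 note: tested at 20 µM; growth read once vehicle control cultures reached saturation at 30 °C; 1 = growth at the plate median or of vehicle wells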
Conditions: growth OD
[1] = S. cerevisiae deletion strains, locus YDL101C, strain DUN1, stronger effect = lower value
[2] = S. cerevisiae deletion strains, locus YHR030C, strain SLT2, stronger effect = lower value
[3] = S. cerevisiae deletion strains, locus YNL322C, strain KRE1, stronger effect = lower value
[4] = S. cerevisiae deletion strains, locus YPL055C, strain LGE1, stronger effect = lower value
[5] = S. cerevisiae deletion strains, locus YPL241C, strain CIN2, stronger effect = lower value

SMILES: Cc1ccc(C)c(CSc2nc(C3CCCCC3)c(C#N)c(=O)[nH]2)c1
- normalized growth (S. cerevisiae deletion strains, locus YAR019C, strain CDC15, stronger effect = lower value): 0.979
- normalized growth (S. cerevisiae deletion strains, locus YBL105C, strain PKC1, stronger effect = lower value): 0.975
- normalized growth (S. cerevisiae deletion strains, locus YBR135W, strain CKS1, stronger effect = lower value): 0.964
- normalized growth (S. cerevisiae deletion strains, locus YBR136W, strain MEC1, stronger effect = lower value): 0.98
- normalized growth (S. cerevisiae deletion strains, locus YBR160W, strain CDC28, stronger effect = lower value): 0.98
- normalized growth (S. cerevisiae deletion strains, locus YDL017W, strain CDC7, stronger effect = lower value): 0.981
- normalized growth (S. cerevisiae deletion strains, locus YDL028C, strain MPS1, stronger effect = lower value): 0.985
- normalized growth [1]: 0.983
- normalized growth (S. cerevisiae deletion strains, locus YDL108W, strain KIN28, stronger effect = lower value): 0.985
- normalized growth (S. cerevisiae deletion strains, locus YDL132W, strain cdc53, stronger effect = lower value): 0.973
- normalized growth (S. cerevisiae deletion strains, locus YDL214C, strain PRR2, stronger effect = lower value): 1
- normalized growth (S. cerevisiae deletion strains, locus YDR052C, strain DBF4, stronger effect = lower value): 0.968
- normalized growth (S. cerevisiae deletion strains, locus YDR054C, strain cdc34, stronger effect = lower value): 0.983
- normalized growth (S. cerevisiae deletion strains, locus YDR226W, strain ADK1, stronger effect = lower value): 0.984
- normalized growth (S. cerevisiae deletion strains, locus YDR477W, strain SNF1, stronger effect = lower value): 1
- normalized growth (S. cerevisiae deletion strains, locus YER123W, strain YCK3, stronger effect = lower value): 1.01
- normalized growth (S. cerevisiae deletion strains, locus YER133W, strain GLC7, stronger effect = lower value): 1.01
- normalized growth (S. cerevisiae deletion strains, locus YFL009W, strain cdc4, stronger effect = lower value): 0.981
- normalized growth (S. cerevisiae deletion strains, locus YFL029C, strain CAK1, stronger effect = lower value): 0.983
- normalized growth (S. cerevisiae deletion strains, locus YFR003C, strain YPI1, stronger effect = lower value): 0.98
- normalized growth (S. cerevisiae deletion strains, locus YFR019W, strain FAB1, stronger effect = lower value): 0.992
- normalized growth (S. cerevisiae deletion strains, locus YFR028C, strain CDC14, stronger effect = lower value): 0.975
- normalized growth (S. cerevisiae deletion strains, locus YGR040W, strain KSS1, stronger effect = lower value): 1.02
- normalized growth (S. cerevisiae deletion strains, locus YGR052W, strain FMP48, stronger effect = lower value): 1.11
- normalized growth (S. cerevisiae deletion strains, locus YGR092W, strain DBF2, stronger effect = lower value): 0.987
- normalized growth [2]: 1.18 [resistant] (active)
- normalized growth (S. cerevisiae deletion strains, locus YHR079C, strain IRE1, stronger effect = lower value): 1.12
- normalized growth (S. cerevisiae deletion strains, locus YHR082C, strain KSP1, stronger effect = lower value): 1.14
- normalized growth (S. cerevisiae deletion strains, locus YHR205W, strain SCH9, stronger effect = lower value): 0.988
- normalized growth (S. cerevisiae deletion strains, locus YIL147C, strain SLN1, stronger effect = lower value): 0.971
- normalized growth (S. cerevisiae deletion strains, locus YJL095W, strain BCK1, stronger effect = lower value): 1.12
- normalized growth (S. cerevisiae deletion strains, locus YJL128C, strain PBS2, stronger effect = lower value): 0.981
- normalized growth (S. cerevisiae deletion strains, locus YJL157C, strain FAR1, stronger effect = lower value): 1
- normalized growth (S. cerevisiae deletion strains, locus YJR016C, strain ILV3, stronger effect = lower value): 0.989
- normalized growth (S. cerevisiae deletion strains, locus YJR066W, strain TOR1 (second series), stronger effect = lower value): 0.99
- normalized growth (S. cerevisiae deletion strains, locus YJR066W, strain TOR1, stronger effect = lower value): 1.17
- normalized growth (S. cerevisiae deletion strains, locus YKL048C, strain ELM1, stronger effect = lower value): 0.98
- normalized growth (S. cerevisiae deletion strains, locus YKL067W, strain YNK1, stronger effect = lower value): 0.98
- normalized growth (S. cerevisiae deletion strains, locus YKL101W, strain HSL1, stronger effect = lower value): 0.992
- normalized growth (S. cerevisiae deletion strains, locus YKL193C, strain SDS22, stronger effect = lower value): 0.97
- normalized growth (S. cerevisiae deletion strains, locus YKL203C, strain TOR2, stronger effect = lower value): 1.09
- normalized growth (S. cerevisiae deletion strains, locus YLR113W, strain HOG1, stronger effect = lower value): 1.06
- normalized growth (S. cerevisiae deletion strains, locus YLR133W, strain CKI1, stronger effect = lower value): 0.984
- normalized growth (S. cerevisiae deletion strains, locus YLR403W, strain SFP1, stronger effect = lower value): 0.999
- normalized growth (S. cerevisiae deletion strains, locus YML070W, strain DAK1, stronger effect = lower value): 1
- normalized growth (S. cerevisiae deletion strains, locus YMR001C, strain CDC5, stronger effect = lower value): 0.971
- normalized growth (S. cerevisiae deletion strains, locus YMR205C, strain PFK2 (second series), stronger effect = lower value): 0.99
- normalized growth (S. cerevisiae deletion strains, locus YMR277W, strain FCP1, stronger effect = lower value): 0.978
- normalized growth (S. cerevisiae deletion strains, locus YNL006W, strain LST8, stronger effect = lower value): 0.978
- normalized growth (S. cerevisiae deletion strains, locus YNL020C, strain ARK1, stronger effect = lower value): 0.982
- normalized growth (S. cerevisiae deletion strains, locus YNL161W, strain CBK1, stronger effect = lower value): 0.984
- normalized growth (S. cerevisiae deletion strains, locus YNL183C, strain NPR1, stronger effect = lower value): 1.11
- normalized growth (S. cerevisiae deletion strains, locus YNL207W, strain RIO2, stronger effect = lower value): 0.995
- normalized growth (S. cerevisiae deletion strains, locus YNL222W, strain SSU72, stronger effect = lower value): 0.972
- normalized growth (S. cerevisiae deletion strains, locus YNL307C, strain MCK1 (second series), stronger effect = lower value): 0.996
- normalized growth (S. cerevisiae deletion strains, locus YOL078W, strain AVO1, stronger effect = lower value): 0.982
- normalized growth (S. cerevisiae deletion strains, locus YOL136C, strain PFK27, stronger effect = lower value): 1.01
- normalized growth (S. cerevisiae deletion strains, locus YOR061W, strain CKA2, stronger effect = lower value): 0.996
- normalized growth (S. cerevisiae deletion strains, locus YOR119C, strain RIO1, stronger effect = lower value): 1.04
- normalized growth (S. cerevisiae deletion strains, locus YOR231W, strain MKK1, stronger effect = lower value): 1.1
- normalized growth (S. cerevisiae deletion strains, locus YOR329C, strain SCD5, stronger effect = lower value): 0.985
- normalized growth (S. cerevisiae deletion strains, locus YPL031C, strain PHO85, stronger effect = lower value): 1.01
- normalized growth (S. cerevisiae deletion strains, locus YPL153C, strain RAD53, stronger effect = lower value): 1.01
- normalized growth (S. cerevisiae deletion strains, locus YPL204W, strain HRR25, stronger effect = lower value): 1
- normalized growth (S. cerevisiae deletion strains, locus YPL209C, strain IPL1, stronger effect = lower value): 0.988
- normalized growth (S. cerevisiae deletion strains, locus YPL256C, strain CLN2, stronger effect = lower value): 1.12
- normalized growth (S. cerevisiae deletion strains, locus YPR025C, strain CCL1, stronger effect = lower value): 0.973
- normalized growth (S. cerevisiae deletion strains, locus YPR106W, strain ISR1, stronger effect = lower value): 0.987
- normalized growth (S. cerevisiae deletion strains, locus YPR111W, strain DBF20, stronger effect = lower value): 0.977
- normalized growth (S. cerevisiae deletion strains, strain NNK1, stronger effect = lower value): 0.994
- normalized growth (S. cerevisiae deletion strains, strain TSCII, stronger effect = lower value): 0.981

SMILES: NCc1cc(=O)[nH]o1
- normalized growth (S. cerevisiae deletion strains, locus YAL040C, strain CLN3, stronger effect = lower value): 1.05
- normalized growth (S. cerevisiae deletion strains, locus YCL061C, strain MRC1 (second series), stronger effect = lower value): 1
- normalized growth (S. cerevisiae deletion strains, locus YDR363W, strain ESC2, stronger effect = lower value): 1.01
- normalized growth (S. cerevisiae deletion strains, locus YER002W, strain NOP16, stronger effect = lower value): 1.02
- normalized growth (S. cerevisiae deletion strains, locus YMR307W, strain GAS1, stronger effect = lower value): 1
- normalized growth (S. cerevisiae deletion strains, locus YNL175C, strain NOP13, stronger effect = lower value): 1
- normalized growth (S. cerevisiae deletion strains, locus YNL197C, strain WHI3, stronger effect = lower value): 1.02
- normalized growth (S. cerevisiae deletion strains, locus YNL224C, strain SQS1, stronger effect = lower value): 1.01
- normalized growth [3]: 1.01
- normalized growth (S. cerevisiae deletion strains, locus YOR083W, strain WHI5 (second series), stronger effect = lower value): 1
- normalized growth [4]: 1.01
- normalized growth [5]: 0.989

SMILES: Cc1noc(C)c1C(=O)N1CCN(c2ncc(C(F)(F)F)cc2Cl)CC1
- normalized growth (S. cerevisiae deletion strains, locus YAL013W, strain DEP1, stronger effect = lower value): 0.994
- normalized growth (S. cerevisiae deletion strains, locus YBR229C, strain ROT2, stronger effect = lower value): 0.988
- normalized growth (S. cerevisiae deletion strains, locus YCL061C, strain MRC1, stronger effect = lower value): 0.993
- normalized growth [1]: 0.977
- normalized growth (S. cerevisiae deletion strains, locus YDR150W, strain NUM1, stronger effect = lower value): 0.897
- normalized growth (S. cerevisiae deletion strains, locus YEL061C, strain CIN8, stronger effect = lower value): 0.975
- normalized growth (S. cerevisiae deletion strains, locus YGR078C, strain PAC10, stronger effect = lower value): 0.994
- normalized growth [2]: 1.07
- normalized growth (S. cerevisiae deletion strains, locus YHR087W, strain rtc3, stronger effect = lower value): 0.975
- normalized growth (S. cerevisiae deletion strains, locus YJR043C, strain POL32, stronger effect = lower value): 0.998
- normalized growth (S. cerevisiae deletion strains, locus YJR075W, strain HOC1, stronger effect = lower value): 0.972
- normalized growth (S. cerevisiae deletion strains, locus YKL190W, strain CNB1, stronger effect = lower value): 1
- normalized growth (S. cerevisiae deletion strains, locus YLR039C, strain RIC1, stronger effect = lower value): 0.995
- normalized growth (S. cerevisiae deletion strains, locus YLR058C, strain SHM2 (second series), stronger effect = lower value): 1
- normalized growth (S. cerevisiae deletion strains, locus YLR085C, strain ARP6, stronger effect = lower value): 0.982
- normalized growth (S. cerevisiae deletion strains, locus YLR262C, strain YPT6, stronger effect = lower value): 0.979
- normalized growth (S. cerevisiae deletion strains, locus YML094W, strain GIM5, stronger effect = lower value): 0.968
- normalized growth (S. cerevisiae deletion strains, locus YMR219W, strain ESC1, stronger effect = lower value): 1
- normalized growth (S. cerevisiae deletion strains, locus YMR263W, strain SAP30, stronger effect = lower value): 1.01
- normalized growth (S. cerevisiae deletion strains, locus YNL128W, strain TEP1, stronger effect = lower value): 0.99
- normalized growth (S. cerevisiae deletion strains, locus YNL153C, strain GIM3, stronger effect = lower value): 0.986
- normalized growth (S. cerevisiae deletion strains, locus YNL298W, strain CLA4 (second series), stronger effect = lower value): 1.02
- normalized growth [3]: 0.989
- normalized growth (S. cerevisiae deletion strains, locus YNR030W, strain Alg12, stronger effect = lower value): 0.97
- normalized growth (S. cerevisiae deletion strains, locus YOL006C, strain TOP1, stronger effect = lower value): 0.99
- normalized growth [4]: 0.933
- normalized growth [5]: 1.1
- normalized growth (S. cerevisiae deletion strains, locus YPR135W, strain CTF4, stronger effect = lower value): 0.942
- normalized growth (S. cerevisiae strains, strain wild type, stronger effect = lower value): 0.993
